# Test results: PubChem BioAssay (NCATS)
# Records with an inconclusive call do not appear. Entries that show only a call come without a potency. The source made the active and inactive calls. Calls come from the whole dose curve; as a rule, active = well fitted cell-killing curve with a large enough effect; inconclusive = small, poorly fitted or top-dose-only effect; inactive = flat fitted curve, though single readings scatter.
# Assay: Cell Viability - LYMP2-024 (AID 988); note: nearly all actives have a fitted effect of over 60% in size
# Conditions: LYMP2-024 lymphoblastoid cell viability; series mostly up to 92.2 µM
# Excerpt: NIH Chemical Genomics Center [NCGC]
# NIH Molecular Libraries Screening Centers Network [MLSCN]
# National Institutes of Environmental Health Sciences [NIEHS]
# National Toxicology Program [NTP]
# We have developed a 1536-well cell-based assay for quantitative high throughput screening (qHTS) against a number of cell lines to determine in vitro cytotoxicity of small molecules. This particular assay uses a human lymphoblastoid cell line (LYMP2-024) purchased from Coriell Institute for Medical Research.
# NCGC Assay Protocol Summary:
# The CellTiter-Glo luminescent cell viability assay (Promega) is a homogeneous method to measure the number of viable cells in culture. The end point readout of this assay is based on quantitation of intracellular ATP, an indicator of metabolic activity, using the luciferase reaction. Luciferase catalyzes the oxidation of beetle Luciferin to oxyluciferin and light in the presence of ATP. The luminescent signal is proportional to amount of ATP present.
# Using the CellTiter-Glo luminescent cell viability assay, the amount of cellular ATP was measured in the lymphoblastoid cell line with complete culture medium following compound treatment for 24 hours. The assay was performed in opaque white Kalypsys 1536-well plates. In the screen, tetraoctylammonium bromide was used as positive control. Library compounds were measured for their ability to cause acute toxicity in the cell line, as reflected by a decrease in intracellular ATP levels, in a concentration-dependent manner. […] AC50 values were determined from concentration-response data modeled with the standard Hill equation.
# qHTS protocol for CellTiter Glo lymphoblastoid cellular assay
# [Step] [Parameter] [Value] [Description]
# 1. Reagent; 5 uL; 2500 lymphoblastoid cells/well
# 2. Time; 5 hr; 37 C incubation
# 4. Controls; 23 nL; Tetraoctylammonium bromide 6.4pM to 92 uM
# 5. Time; 24 hr; 37 C incubation
# 6. Reagent; 5 uL; CellTiter Glo reagent
# 7. Time; 30 min; Room Temperature
# 8. Detection; Luminescence; Viewlux plate reader
# Keywords: cell viability, cytotoxicity, lymphoblastoid cell line, luminescence, NTPHTS, NTPHTS_NCGC, NIEHS, DSSTox, MLSMR, MLSCN, NIH Roadmap, qHTS, NCGC
row,SMILES,Potency
1,CC(C)c1ccccc1,inactive
2,COc1ccc(N)c(OC)c1,inactive
3,C=C(C)C(N)=O,inactive
4,CCCCCCCN,inactive
5,CCOc1ccc(NC(C)=O)cc1N,inactive
6,Cc1ccc(Cl)cc1,inactive
7,O=[N+]([O-])c1ccccc1CCO,inactive
8,C=CCCC,inactive
9,OCCO,inactive
10,Cc1ccc(C)c([N+](=O)[O-])c1,inactive
11,CC(C)Nc1ccccc1,inactive
12,Nc1nc(CC(=O)O)cs1,inactive
13,Cc1ccccc1C(N)=O,inactive
14,CC(C)(C)c1ccc(OCC2CO2)cc1 (stereo not given),inactive
15,CC(C)N=C=NC(C)C,inactive
16,Nc1cccc2c(=O)[nH][nH]c(=O)c12,inactive
17,CCCOCC(C)O (stereo not given),inactive
18,Cc1cccc(C)c1,inactive
19,Cc1ccccc1C(=O)O,inactive
20,CC(C)C=O,inactive

row,SMILES,Potency
1,Cc1ccc(C(C)(C)C)cc1,inactive
2,COc1ccc(N=[N+]([O-])c2ccc(OC)cc2)cc1,inactive
3,Clc1ccc(Cl)c(Cl)c1Cl,inactive
4,C1CCCC1,inactive
5,O=C(O)c1cccc(Cl)c1Cl,inactive
6,Cc1ccc2nc(-c3ccc(N)cc3)sc2c1S(=O)(=O)O,inactive
7,Cc1ccc2cccnc2c1,inactive
8,CC(=O)Nc1ccccc1C,inactive
9,c1ccc2c(c1)ccc1ncccc12,inactive
10,CCC(C)=O,inactive
11,Nc1nc(-c2ccccc2)cs1,inactive
12,ICCc1ccccc1,inactive
13,Nc1cccc(C(F)(F)F)c1,inactive
14,FB(F)F,inactive
15,CC(N)CN (stereo not given),inactive
16,CC(O)COC(C)(C)C (stereo not given),inactive
17,NC(=O)NC(N)=O,inactive
18,O=C(O)c1cccc([N+](=O)[O-])c1,inactive
19,Cc1ccc(Br)cc1,inactive
20,N#CCc1ccccc1[N+](=O)[O-],inactive
